Among the data in PubChem BioAssay (NCI) are growth values, retold here.

Compounds without any hit were thinned out: in the full panel of roughly 83,000, 20% have a hit.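 Method: cells in 96-well plates; compound added at one concentration; 48 h incubation; percent growth measured; values under 10 scored active.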 Activity calls are given as the source filed them.

This assay relates to NCI-H23 lung. In words: NCI-60 one-dose screen, 48 h (100 = growth as untreated, 0 = no growth, -100 = all killed). Conditions: 10 µM unless noted. On the procedure:
Growth inhibition of the NCI-H23 human Non-Small Cell Lung tumor cell line is measured as a screen for anti-cancer activity. Cells are grown in 96 well plates and exposed to the test compound for 48 hours. Compounds are tested at a single concentration, which is 10^-5 M for most compounds. The reported endpoint is percent growth (GI% or GIPRCNT), where numbers from 0 - 100% represent growth inhibition, and numbers from -100% - 0 represent cell death. For example, a value of 40 represents 60% growth inhibition. A value of 0 means no net growth occurred over the course of the experiment. A value of -40 indicates 40% of cells at the beginning of the experiment died by the end of the experiment. A value of -100 means all cells are dead at the end of the experiment.
NCI-60 Human Tumor Cell Lines Screen was performed using the standard one-dose NCI protocol, which is described in more detail at https://dtp.cancer.gov/discovery_development/nci-60/default.htm.
Compounds with GIPRCNT values below 10 were considered active. Activity score was based on GIPRCNT using the following formula: […]
Score is 0 for GIPRCNT values of 100 or above, 50 for GIPRCNT values of 0, and 100 for GIPRCNT values of -100.
Consider `O=C(N/N=C/c1ccc(Cl)cc1)c1ccc(NC(=O)c2ccccn2)cc1`, for which the growth was 54.5% (inactive).
`CCOC(=O)C/C(=N\Nc1cc(=O)[nH]c2ccc(OC)cc12)C(=O)OCC`: the growth is 99.4% (inactive).
To `CC/C(=C(\c1ccc(Cl)cc1)c1ccc(OCCN2CCCCC2)cc1)c1ccc(O)cc1` belongs 47.6% (inactive); to `O=c1oc2c(cnc3ccccc32)cc1-c1cccc(Cl)c1`, 101% (inactive).
As for `Nc1nc2ccccc2c2c(=O)c3cc(Cl)ccc3sc12`, the growth was 87.5% (inactive).
To `COc1ccc(Nc2ncc(I)c(NCCCNC(=O)C3CCC3)n2)cc1` belongs 8.39% (active).
As for `O=C1/C(=C/c2cccc(Br)c2)COc2ccc(O)cc21`, the figure is 74.8% (inactive).
As for `C=C(C)[C@@H]1CC[C@]2(C)[C@H](C=CC3=C4C[C@@](C)(CO)CC[C@]4(C)CC[C@]32C)[C@@]1(C)CCCN`, the figure is -37.1% (active); as for `COC1C(O)CC(OC2CC(OC3CC(O[C@@H]4C(=O)c5c(cc6cc(OC7CC(OC8CC(O)C(O)C(C)O8)C(O)C(C)O7)c(C)c(O)c6c5O)CC4[C@H](OC)[C@@H](O)C(C)=O)OC(C)C3O)OC(C)C2O)OC1C` (stereo not given in full), -12.1% (active); as for `COc1ccccc1/C=C/C(=O)Nc1ccc(F)cc1`, 88.2% (inactive).
For the compound `COC(=O)c1sccc1-c1cc(O)c(C(=O)Nc2ccccc2)s1`, the growth was 83% (inactive).
As for `CCCCCCCCCCCCCCCCCCOc1ccccc1CC(=O)NCC[N+](C)(C)C`, the figure is 51.6% (inactive).
Take `N#Cc1c(-c2ccccc2)nc2c(c(-c3ccc(Cl)cc3)nn2-c2ccccc2)c1-c1ccc([N+](=O)[O-])cc1`: the growth was 96% (inactive).
With `Cc1ccc(S(=O)(=O)OCC#CCOS(=O)(=O)c2ccc(C)cc2)cc1`, the growth was 59.3% (inactive).
As for `COc1cc(C=C2C(=O)NC(=S)NC2=O)cc(CN2CCCC2)c1O`, the figure is 103% (inactive); as for `CCOc1ncc([N+](=O)[O-])c(OCC)n1`, 106% (inactive).
As for `Ic1ccc(Nc2nc3nonc3nc2Nc2ccc(I)cc2)cc1`, the growth was 1.49% (active).
In the case of `CCCCCc1ccc(S(=O)(=O)Nc2ccc3nc(N)oc3c2)cc1`, the growth was 40.2% (inactive).
As for `NS(=O)(=O)c1ccc(C(=O)N=Nc2c(O)[nH]c3ccc(Cl)cc23)cc1`, the figure is 98.3% (inactive).
On to `NCCCNc1nc2ccccc2c2c(=O)c3cc(Cl)ccc3sc12`, for which the growth is 45.7% (inactive).
Regarding `Oc1c(I)cc(I)cc1CN(Cc1ccccn1)Cc1ccccn1`, the growth is 25.6% (inactive).
Turning to `c1cc(OCCN2CCCCCC2)ccc1CNc1ccc2nc(CCC3CCCCC3)[nH]c2c1`, the growth is 82.6% (inactive).
As for `Nc1nc(N)c2c(n1)NC(c1cccc(Nc3ccnc4cc(C(F)(F)F)ccc34)c1)CC(c1ccc3c(c1)OCO3)=N2` (stereo not given), the growth was 82.4% (inactive).
To `CCN(CC)CCN1C(=O)c2c(c3c4ccccc4[nH]c3c3ccc4ccccc4c23)C1=O` belongs -67.8% (active).
To `COC(=O)c1nc(-c2ccccc2)oc1S(=O)(=O)N1CCCC(C)C1` (stereo not given) belongs 87.8% (inactive).
As for `O=C(CCCCCCCC(=O)N1CCCCC1)N1CCCCC1`, the figure is 94.6% (inactive).
Turning to `O=C1C(Cl)=C(Nc2ccccc2)C(=O)c2ccccc21`, the growth is -34.3% (active).
To `C1CCC(N2CN3c4nonc4N4CN(C5CCCCC5)CN5c6nonc6N(C2)C3C45)CC1` (stereo not given) belongs 98.4% (inactive); to `Cc1cccc(N2C(=O)/C(=C/C(Cl)=C/c3ccc([N+](=O)[O-])cc3)SC2=S)c1C`, 10.4% (inactive); to `C=C1C(=O)O[C@H]2[C@H]1CC/C(COC(=O)/C=C\C(=O)NCc1ccc(Cn3c(=O)sn(CCCCl)c3=O)cc1)=C\CC[C@@]1(C)O[C@@H]21`, 84.1% (inactive).
As for `Cc1cc(N2CCN(CC(=O)Nc3ccc4c(ccn4Cc4ccccc4)c3)CC2)nc(N2CCOCC2)n1`, the growth is 83.8% (inactive).
To `CCOC(=O)c1ccc[nH]1` belongs 87.7% (inactive).
In the case of `CN(C)CCCNC(=O)c1cncnc1Nc1ccc2c(ccn2Cc2cccc(F)c2)c1`, the growth was 95.6% (inactive).
As for `COc1ccc(-c2cc(C(=O)N3N=C(c4ccc(N)cc4)CC3c3ccc(Cl)cc3)c3cc(OC)ccc3n2)cc1` (stereo not given), the figure is 67.6% (inactive).
For `CNCCCNc1nc2ccccc2c2c(=O)c3cc(Cl)ccc3sc12`, the growth is 70.1% (inactive).
As for `CS(=O)/C(C#N)=C\C=C\c1cccc(Cl)c1` (stereo not given), the figure is -7.77% (active).
As for `CN1CCN(Cc2ccc(NC(=O)c3cncc(C#Cc4cnc(N)cc4C#N)c3)cc2C(F)(F)F)CC1`, the figure is 15.3% (inactive).
`COc1ccc(Oc2ccc(/C=C/C(=O)c3ccc(OC)c(OC)c3)cc2)cc1`: the growth is 83.7% (inactive).
On to `O=C(Cc1ccc(/C=C/C(=O)c2ncc[nH]2)cc1)Nc1cc(F)c(F)c(F)c1`, for which the growth is 32.2% (inactive).
Take `C#CCOc1ccc2nc(CCl)c(Cl)c(Nc3cccc(C(F)(F)F)c3)c2c1`: the growth is 87.8% (inactive).
